“And” between values parts separate entries of the source, which are not always exact repeats. Equal entries are not always repeated. Inconclusive results are not listed. The source made the active and inactive calls. Calls follow the shape of the dose curve; as a rule, active = well fitted curve in the direction sought with a large enough effect; inconclusive = small, poorly fitted or top-dose-only effect, or another doubt; inactive = no such curve, though single readings can be large; an effect the other way counts as inactive or inconclusive.
Columns and labels:
CRL-7250 = normal cell line; test: Cytotoxic Profiling of Annotated Libraries Using Quantitative High-Throughput Screening (AID 1296008); details: Five cell lines viability, CellTiter-Glo ATP luminescence, 48-72 h; max response: active compounds read low; also: nearly all actives have a fitted effect of over 60% in size; also: potency is read from the fitted curve at half-maximal effect
Outline: (§1)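 Cytotoxicity was measured as CellTiter-Glo ATP luminescence, read after 10 min at room temperature. Compound treatment of the cells lasted 48 or 72 hr at 37 degrees Celsius in a qHTS format.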

HaCat [1] = test: as above; details: Five cell lines viability, CellTiter-Glo ATP luminescence, 48-72 h; max response: active compounds read low
Outline: as §1

KB-3-1 = test: as above; details: Five cell lines viability, CellTiter-Glo ATP luminescence, 48-72 h; max response: active compounds read low
Outline: as §1

NIH3T3 [2] = test: as above; details: Five cell lines viability, CellTiter-Glo ATP luminescence, 48-72 h; max response: active compounds read low
Outline: as §1

HACAT [3] = test: qHTS assay to identify novel small-molecules to repurpose for Merkel cell carcinoma treatment (AID 1296009); details: MCC and control cell lines, CellTiter-Glo viability, 72 h; at 44.8 µM (top of the series) unless noted; also: nearly all actives have a fitted effect of over 60% in size; also: potency is read from the fitted curve at half-maximal effect
Outline: (§2)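 72 hr, 37 degree celsius; NPC 8-pt / MIPE 11-pt dose response; compound pinned in DMSO; CellTiter-Glo, 10 min RT, luminescence; normalized to no-cell and DMSO controls.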

HEK293T [4] = test: as above; details: MCC and control cell lines, CellTiter-Glo viability, 72 h; series mostly up to 44.8 µM
Outline: as §2

MCC-13 = test: as above; details: MCC and control cell lines, CellTiter-Glo viability, 72 h; series mostly up to 46 µM
Outline: as §2

MCC-26 = test: as above; details: MCC and control cell lines, CellTiter-Glo viability, 72 h; series mostly up to 46 µM
Outline: as §2

MKL-1 = test: as above; details: MCC and control cell lines, CellTiter-Glo viability, 72 h; series mostly up to 46 µM
Outline: as §2

MKL-2 = test: as above; details: MCC and control cell lines, CellTiter-Glo viability, 72 h; series mostly up to 46 µM
Outline: as §2

NIH3T3 [5] = test: as above; details: MCC and control cell lines, CellTiter-Glo viability, 72 h; at 44.8 µM (top of the series) unless noted
Outline: as §2

UISO = test: as above; details: MCC and control cell lines, CellTiter-Glo viability, 72 h; series mostly up to 46 µM
Outline: as §2

WaGa = test: as above; details: MCC and control cell lines, CellTiter-Glo viability, 72 h; series mostly up to 46 µM
Outline: as §2

HEK293 = test: Cytotoxic Profiling of Annotated Libraries Using Quantitative High-Throughput Screening (AID 1296008); details: Five cell lines viability, CellTiter-Glo ATP luminescence, 48-72 h; max response: active compounds read low; also: nearly all actives have a fitted effect of over 60% in size; also: potency is read from the fitted curve at half-maximal effect
Outline: as §1

C33A = test: Primary qHTS to identify gynecologic anti-cancer compounds using libraries of approved drugs and bioactive compounds (AID 1345084); details: Gynecologic cancer cell panel viability, ATPlite luminescence, 48 h; series mostly up to 57.5 µM; also: nearly all actives have a fitted effect of over 55% in size
Outline: (§3)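 Five-concentration response, 48 h; readout is ATP-driven luciferase luminescence.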

CASKI = test: as above; details: Gynecologic cancer cell panel viability, ATPlite luminescence, 48 h; series mostly up to 57.5 µM
Outline: as §3

HeLa = test: as above; details: Gynecologic cancer cell panel viability, ATPlite luminescence, 48 h; series mostly up to 57.5 µM
Outline: as §3

Hek293T [6] = test: as above; details: Gynecologic cancer cell panel viability, ATPlite luminescence, 48 h, control line for the selectivity index; series mostly up to 57.5 µM
Outline: as §3

JEG-3 = test: as above; details: Gynecologic cancer cell panel viability, ATPlite luminescence, 48 h; series mostly up to 57.5 µM
Outline: as §3

Es-2 = test: as above; details: Gynecologic cancer cell panel viability, ATPlite luminescence, 48 h; series mostly up to 57.5 µM
Outline: as §3
% is scaled to controls: 0 for no effect and ±100 for the full control effect.

CCCc1nc(C(C)(C)O)c(C(=O)O)n1Cc1ccc(-c2ccccc2-c2nn[nH]n2)cc1
inactive: outcome (CRL-7250) | outcome (HaCat [1]) | max response (KB-3-1) 0.595% | outcome (NIH3T3 [2]) | outcome (HACAT [3]) | Potency (HEK293T [4]) | Potency (MCC-13) | Potency (MCC-26) | Potency (MKL-1) | Potency (MKL-2) | outcome (NIH3T3 [5]) | Potency (UISO) | Potency (WaGa)

Cc1ccc2nc(NCCN)c3ncc(C)n3c2c1
active: Potency (CRL-7250) 16.6 µM | Potency (HEK293) 4.18 µM | Potency (KB-3-1) 3.32 µM | Potency (MKL-2) 14.8 µM | Potency (UISO) 20.9 µM

Cn1cnc2c(F)c(Nc3ccc(Br)cc3F)c(C(=O)NOCCO)cc21
inactive: max response (HEK293) -7.34% | max response (KB-3-1) -0.774% and -5.49% | Potency (MKL-1) | Potency (MKL-2) | Potency (UISO) | Potency (WaGa) | Potency (C33A) | Potency (CASKI) | Potency (HeLa) | Potency (Hek293T [6]) | Potency (JEG-3)
active: Potency (CRL-7250) 23.5 µM and 7.31 µM

N=c1ccn2c(n1)O[C@H]1[C@@H](O)[C@@H](CO)O[C@H]12
active: Potency (HEK293) 4.18 µM | Potency (NIH3T3 [2]) 3.32 µM | Potency (UISO) 0.526 µM | Potency (WaGa) 2.09 µM
inactive: max response (CRL-7250) -13.3% | max response (KB-3-1) -23.9% | Potency (MCC-26)

Cc1coc2c1C(=O)C(=O)c1c-2ccc2c(C)cccc12
inactive: max response (CRL-7250) -23.2% | outcome (HaCat [1]) | outcome (KB-3-1) | max response (NIH3T3 [2]) -4.31% and -4.38% | outcome (HACAT [3]) | Potency (MCC-13) | Potency (MCC-26) | Potency (MKL-1) | Potency (MKL-2) | Potency (WaGa) | Potency (CASKI) | Potency (Es-2) | Potency (HeLa) | Potency (Hek293T [6])

CCNC(=O)c1cc2c(-c3cc(OCCN4CCCC4)c(Cl)cc3Cl)nc(N)nc2s1
inactive: Potency (MKL-2)
active: Potency (CRL-7250) 4.69 µM | Potency (HEK293) 0.418 µM | Potency (NIH3T3 [2]) 2.35 µM | Potency (UISO) 2.96 µM | Potency (WaGa) 1.18 µM

NS(=O)(=O)OC[C@@H]1C[C@@H](n2ccc3c(N[C@H]4CCc5ccccc54)ncnc32)C[C@H]1O
active: Potency (CRL-7250) 2.64 µM | Potency (HEK293) 0.526 µM | Potency (MCC-13) 5.9 µM | Potency (UISO) 1.18 µM | Potency (WaGa) 1.48 µM
inactive: max response (NIH3T3 [2]) -27.1%

C[C@@]12C[C@@]3(O)O[C@@H](O1)[C@]1(COC(=O)c4ccccc4)[C@@H]3C[C@@]12O[C@@H]1O[C@H](CO)[C@@H](O)[C@H](O)[C@@H]1O
inactive: max response (CRL-7250) 4.21% | outcome (HaCat [1]) | outcome (KB-3-1) | outcome (NIH3T3 [2]) | outcome (HACAT [3]) | Potency (MCC-13) | Potency (MCC-26) | Potency (MKL-1) | Potency (MKL-2) | outcome (NIH3T3 [5]) | Potency (UISO) | Potency (WaGa)

CCCCCCCCCCCCCCCC(=O)OC[C@@H](NC(=O)C(Cl)Cl)[C@H](O)c1ccc([N+](=O)[O-])cc1
inactive: max response (CRL-7250) -9.61% | outcome (HaCat [1]) | outcome (KB-3-1) | max response (NIH3T3 [2]) 0.666% | outcome (HACAT [3]) | Potency (MCC-13) | Potency (MCC-26) | Potency (MKL-1) | Potency (MKL-2) | Potency (UISO) | Potency (WaGa)

CC1(C)[C@H](O[C@H]2O[C@H](C(=O)O)[C@@H](O)[C@H](O)[C@H]2O[C@@H]2O[C@H](C(=O)O)[C@@H](O)[C@H](O)[C@H]2O)CC[C@@]2(C)[C@H]1CC[C@]1(C)[C@H]2C(=O)C=C2[C@H]3C[C@@](C)(C(=O)O)CC[C@]3(C)CC[C@]21C
inactive: max response (CRL-7250) -14.3% | outcome (HaCat [1]) | outcome (KB-3-1) | outcome (NIH3T3 [2]) | outcome (HACAT [3]) | Potency (MCC-13) | Potency (MCC-26) | Potency (MKL-1) | Potency (MKL-2) | outcome (NIH3T3 [5]) | Potency (UISO) | Potency (WaGa)

CCCNS(=O)(=O)Nc1ncnc(OCCOc2ncc(Br)cn2)c1-c1ccc(Br)cc1
inactive: max response (CRL-7250) -8.99% | outcome (HaCat [1]) | outcome (KB-3-1) | max response (NIH3T3 [2]) -4.31% | outcome (HACAT [3]) | Potency (MCC-13) | Potency (MCC-26) | Potency (MKL-1) | Potency (MKL-2) | Potency (UISO) | Potency (WaGa)

Cn1c(Nc2ccc(C(F)(F)F)cc2)nc2cc(Oc3ccnc(-c4ncc(C(F)(F)F)[nH]4)c3)ccc21
active: Potency (CRL-7250) 0.372 µM | Potency (HEK293) 26.4 µM | Potency (KB-3-1) 11.8 µM | Potency (UISO) 3.72 µM | Potency (WaGa) 18.7 µM
inactive: Potency (MCC-26)

Oc1ccc([C@@H]2Oc3ccc(O)cc3[C@@H]3CCC[C@@H]32)cc1
inactive: max response (CRL-7250) -17% and -0.0013% | Potency (C33A) | Potency (Es-2)
active: Potency (HEK293) 11.8 µM | Potency (KB-3-1) 14.8 µM | Potency (UISO) 18.7 µM

CCNC(=O)Nc1ccc(-c2nc3c(c(N4CCOC[C@H]4C)n2)CCN(C2COC2)C3)cc1
inactive: Potency (MKL-2)
active: Potency (CRL-7250) 0.296 µM | Potency (HEK293) 0.743 µM | Potency (KB-3-1) 1.32 µM | Potency (NIH3T3 [2]) 5.9 µM | Potency (UISO) 3.72 µM

OCCN1C[C@H](O)[C@@H](O)[C@H](O)[C@@H]1CO
inactive: max response (CRL-7250) -0.792% | outcome (HaCat [1]) | outcome (KB-3-1) | max response (NIH3T3 [2]) -2.06% | outcome (HACAT [3]) | Potency (MCC-13) | Potency (MCC-26) | Potency (MKL-1) | Potency (MKL-2) | Potency (UISO) | Potency (WaGa)
